This is part of a sample that, as a whole, favours compounds with a hit. Of some 83,000 tested, about 20% had one in any assay.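 Percent growth is the endpoint: 0 to 100 indicates growth inhibition (40 means 60% inhibition), 0 means no net growth, and negative values indicate cell death.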
What was measured:
Assay in all cases: NCI-60 one-dose screen, 48 h (100 = growth as untreated, 0 = no growth, -100 = all killed)
Settings in all cases: 10 µM unless noted; active means growth percent below 10; inactive means the rest
NCI-H23 lung = test system: NCI-H23 lung
NCI-H226 lung = test system: NCI-H226 lung
NCI-H322M lung = test system: NCI-H322M lung
HOP-62 NSCLC = test system: HOP-62 NSCLC
NCI-H460 lung = test system: NCI-H460 lung
HOP-92 NSCLC = test system: HOP-92 NSCLC
NCI-H522 lung = test system: NCI-H522 lung
A549/ATCC NSCLC = test system: A549/ATCC NSCLC
786-0 renal = test system: 786-0 renal
COLO 205 colon = test system: COLO 205 colon
DU-145 prostate = test system: DU-145 prostate
K-562 leukemia = test system: K-562 leukemia
MALME-3M melanoma = test system: MALME-3M melanoma
MDA-MB-231 breast = test system: MDA-MB-231 breast
SF-268 CNS = test system: SF-268 CNS
SF-295 CNS = test system: SF-295 CNS
SF-539 CNS = test system: SF-539 CNS
UACC-257 melanoma = test system: UACC-257 melanoma
M14 melanoma = test system: M14 melanoma
RXF 393 renal = test system: RXF 393 renal

Measured: growth

O=S(=O)(O)c1cccnc1
inactive: NCI-H23 lung 115% | NCI-H226 lung 105% | NCI-H322M lung 84.6% | HOP-62 NSCLC 114% | NCI-H460 lung 109% | HOP-92 NSCLC 142% | NCI-H522 lung 109% | A549/ATCC NSCLC 125% | 786-0 renal 103% | COLO 205 colon 105% | DU-145 prostate 122% | K-562 leukemia 105% | MALME-3M melanoma 90.1% | MDA-MB-231 breast 103% | SF-268 CNS 103% | SF-295 CNS 108% | SF-539 CNS 95.8% | UACC-257 melanoma 123%

NS(=O)(=O)c1cc(=O)[nH]c(=O)[nH]1
inactive: NCI-H23 lung 114% | NCI-H226 lung 109% | NCI-H322M lung 93.7% | HOP-62 NSCLC 107% | NCI-H460 lung 111% | HOP-92 NSCLC 172% | NCI-H522 lung 74.5% | A549/ATCC NSCLC 115% | 786-0 renal 105% | COLO 205 colon 117% | DU-145 prostate 114% | K-562 leukemia 131% | MALME-3M melanoma 90.7% | MDA-MB-231 breast 115% | SF-268 CNS 110% | SF-295 CNS 109% | SF-539 CNS 111% | UACC-257 melanoma 113% | M14 melanoma 102%

CS(=O)(=O)c1ccc(/C=C\C(=O)O)cc1
inactive: NCI-H23 lung 106% | NCI-H226 lung 96.1% | NCI-H322M lung 108% | HOP-62 NSCLC 99.5% | NCI-H460 lung 94.3% | HOP-92 NSCLC 94% | NCI-H522 lung 99.5% | A549/ATCC NSCLC 106% | 786-0 renal 108% | COLO 205 colon 109% | DU-145 prostate 104% | K-562 leukemia 122% | MDA-MB-231 breast 110% | RXF 393 renal 95.7% | SF-268 CNS 94.1% | SF-295 CNS 103% | SF-539 CNS 91.8% | UACC-257 melanoma 99.7% | M14 melanoma 94.9%

CC(=O)NNC(=S)N/C=C/c1c(C)ccc([N+](=O)[O-])c1[N+](=O)[O-]
inactive: NCI-H23 lung 94.8% | NCI-H226 lung 110% | NCI-H322M lung 111% | HOP-62 NSCLC 103% | NCI-H460 lung 102% | HOP-92 NSCLC 100% | NCI-H522 lung 87.8% | A549/ATCC NSCLC 102% | 786-0 renal 97.2% | COLO 205 colon 101% | DU-145 prostate 104% | K-562 leukemia 102% | MDA-MB-231 breast 99.3% | RXF 393 renal 105% | SF-268 CNS 96.7% | SF-295 CNS 103% | SF-539 CNS 99.7% | UACC-257 melanoma 99.6% | M14 melanoma 89.6%

Ic1cccs1
inactive: NCI-H23 lung 97.7% | NCI-H226 lung 107% | NCI-H322M lung 105% | HOP-62 NSCLC 99% | NCI-H460 lung 108% | HOP-92 NSCLC 121% | NCI-H522 lung 97.5% | A549/ATCC NSCLC 98% | 786-0 renal 105% | COLO 205 colon 117% | DU-145 prostate 107% | K-562 leukemia 102% | MALME-3M melanoma 94.6% | RXF 393 renal 119% | SF-268 CNS 99.3% | SF-295 CNS 95.9% | SF-539 CNS 101% | UACC-257 melanoma 99.5% | M14 melanoma 104%

Cc1[nH]n(-c2ccccc2)c(=O)c1C=NC(=S)C(N)=S
inactive: NCI-H23 lung 98.1% | NCI-H226 lung 99.7% | NCI-H322M lung 110% | HOP-62 NSCLC 104% | NCI-H460 lung 107% | HOP-92 NSCLC 84% | NCI-H522 lung 86.2% | A549/ATCC NSCLC 93.6% | 786-0 renal 104% | COLO 205 colon 106% | DU-145 prostate 106% | K-562 leukemia 101% | MDA-MB-231 breast 98.9% | RXF 393 renal 106% | SF-268 CNS 100% | SF-295 CNS 98.4% | SF-539 CNS 106% | UACC-257 melanoma 97.7% | M14 melanoma 103%

O=S(Cc1ccccc1)/C(=C/NC(=S)Nc1ccccc1)c1ccccc1 (centres undefined)
inactive: NCI-H23 lung 89.3% | NCI-H226 lung 101% | NCI-H322M lung 99.7% | HOP-62 NSCLC 94.9% | NCI-H460 lung 107% | HOP-92 NSCLC 101% | NCI-H522 lung 77% | A549/ATCC NSCLC 95.9% | 786-0 renal 110% | COLO 205 colon 101% | DU-145 prostate 104% | K-562 leukemia 106% | MDA-MB-231 breast 108% | RXF 393 renal 116% | SF-268 CNS 99.2% | SF-295 CNS 114% | SF-539 CNS 99.7% | UACC-257 melanoma 98% | M14 melanoma 98.5%

CCCCNc1ccc(-c2ccc(NCCCC)cc2)cc1
inactive: NCI-H23 lung 65.5% | NCI-H226 lung 73.4% | NCI-H322M lung 95.9% | HOP-62 NSCLC 91.2% | NCI-H460 lung 65.8% | HOP-92 NSCLC 97.7% | NCI-H522 lung 46.2% | A549/ATCC NSCLC 61.6% | 786-0 renal 58.9% | COLO 205 colon 111% | DU-145 prostate 83.1% | K-562 leukemia 46.7% | MDA-MB-231 breast 84.1% | RXF 393 renal 79.7% | SF-268 CNS 70% | SF-295 CNS 57.4% | SF-539 CNS 49.5% | UACC-257 melanoma 70.7%

O=c1cc(C(F)(F)F)[nH]c(=S)[nH]1
inactive: NCI-H23 lung 103% | NCI-H226 lung 112% | NCI-H322M lung 101% | HOP-62 NSCLC 100% | NCI-H460 lung 112% | HOP-92 NSCLC 126% | NCI-H522 lung 99.4% | A549/ATCC NSCLC 98.1% | 786-0 renal 104% | COLO 205 colon 109% | DU-145 prostate 109% | K-562 leukemia 111% | MALME-3M melanoma 96.6% | RXF 393 renal 104% | SF-268 CNS 121% | SF-295 CNS 98.3% | SF-539 CNS 96.5% | UACC-257 melanoma 99.2% | M14 melanoma 108%

Source: PubChem BioAssay (NCI)
